Luciferase inh – Firefly luciferase inhibition profiling of diverse chemical library using quantitative high-throughput screening. Luciferin 4-monooxygenase (Photinus pyralis), P08659. purified P. pyralis luciferase, luminescence, biochemical. Potency, µM (top dose mostly 115 µM), actives largely listed as inhibitors. 76,000 compounds, 2.5% hits; active means well fitted curve in the direction sought with a large enough effect; inconclusive means small, poorly fitted or top-dose-only effect, or another doubt; inactive means no such curve, though single readings can be large; an effect the other way counts as inactive or inconclusive; further: nearly all actives have a fitted effect of over 65% in size
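Purified P. pyralis luciferase (10nM final) in 50mM Tris acetate pH 7.5, 10mM Mg acetate, 0.01% Tween-20, 0.05% BSA with 10uM D-luciferin and 10uM ATP. Compounds titrated qHTS. Luminescence imaged on CCD.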
HEK293 tox – Cytotoxic Profiling in HEK 293 Cell Line of Diverse Libraries Using Quantitative High-Throughput Screening. HEK 293 viability, ATP luminescence (CellTiter-Glo), 48-72 h. Potency, µM (highest dose often 115 µM), usual class: inhibitors. 94,000 compounds, 6.6% hits. AID 1345083, 2018; active means well fitted curve in the direction sought with a large enough effect; inconclusive means small, poorly fitted or top-dose-only effect, or another doubt; inactive means no such curve, though single readings can be large; an effect the other way counts as inactive or inconclusive; further: nearly all actives have a fitted effect of over 60% in size
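Cells seeded first (HEK 293, 250 cells/well), then compound added by pintool. Incubation ran 48 or 72 hr at 37 degree Celsius. CellTiter-Glo was added and luminescence imaged after 10 min at room temperature.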
NIH3T3 tox – Cytotoxic Profiling in NIH 3T3 Cell Line of Diverse Libraries Using Quantitative High-Throughput Screening; 94,000 compounds, 4.3% hits; NIH 3T3 viability, CellTiter-Glo ATP luminescence, 48-72 h; AID 1345082, 2018; Potency, µM (doses to about 96.7 µM), usual class: inhibitors; active means well fitted curve in the direction sought with a large enough effect; inconclusive means small, poorly fitted or top-dose-only effect, or another doubt; inactive means no such curve, though single readings can be large; an effect the other way counts as inactive or inconclusive; further: nearly all actives have a fitted effect of over 55% in size
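Cytotoxicity is measured as loss of cellular ATP: NIH 3T3 cells (400/well) are exposed to compound for 48 or 72 hr at 37 °C, then CellTiter-Glo luminescence is imaged after 10 min at room temperature.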
hNpr1 antagonist – Natriuretic polypeptide receptor (hNpr1) antagonism - Primary qHTS; Potency, µM (series often up to 46.3 µM), usual class: inhibitors; Atrial natriuretic peptide receptor 1 (Homo sapiens), P16066; 76,000 compounds, 1.6% hits; AID 1347048, 2019; HEK293 hNpr1 GloSensor cGMP, ANP-stimulated luminescence; further: nearly all actives have a fitted effect of over 60% in size
Target sequence (P16066 whole entry, looked up): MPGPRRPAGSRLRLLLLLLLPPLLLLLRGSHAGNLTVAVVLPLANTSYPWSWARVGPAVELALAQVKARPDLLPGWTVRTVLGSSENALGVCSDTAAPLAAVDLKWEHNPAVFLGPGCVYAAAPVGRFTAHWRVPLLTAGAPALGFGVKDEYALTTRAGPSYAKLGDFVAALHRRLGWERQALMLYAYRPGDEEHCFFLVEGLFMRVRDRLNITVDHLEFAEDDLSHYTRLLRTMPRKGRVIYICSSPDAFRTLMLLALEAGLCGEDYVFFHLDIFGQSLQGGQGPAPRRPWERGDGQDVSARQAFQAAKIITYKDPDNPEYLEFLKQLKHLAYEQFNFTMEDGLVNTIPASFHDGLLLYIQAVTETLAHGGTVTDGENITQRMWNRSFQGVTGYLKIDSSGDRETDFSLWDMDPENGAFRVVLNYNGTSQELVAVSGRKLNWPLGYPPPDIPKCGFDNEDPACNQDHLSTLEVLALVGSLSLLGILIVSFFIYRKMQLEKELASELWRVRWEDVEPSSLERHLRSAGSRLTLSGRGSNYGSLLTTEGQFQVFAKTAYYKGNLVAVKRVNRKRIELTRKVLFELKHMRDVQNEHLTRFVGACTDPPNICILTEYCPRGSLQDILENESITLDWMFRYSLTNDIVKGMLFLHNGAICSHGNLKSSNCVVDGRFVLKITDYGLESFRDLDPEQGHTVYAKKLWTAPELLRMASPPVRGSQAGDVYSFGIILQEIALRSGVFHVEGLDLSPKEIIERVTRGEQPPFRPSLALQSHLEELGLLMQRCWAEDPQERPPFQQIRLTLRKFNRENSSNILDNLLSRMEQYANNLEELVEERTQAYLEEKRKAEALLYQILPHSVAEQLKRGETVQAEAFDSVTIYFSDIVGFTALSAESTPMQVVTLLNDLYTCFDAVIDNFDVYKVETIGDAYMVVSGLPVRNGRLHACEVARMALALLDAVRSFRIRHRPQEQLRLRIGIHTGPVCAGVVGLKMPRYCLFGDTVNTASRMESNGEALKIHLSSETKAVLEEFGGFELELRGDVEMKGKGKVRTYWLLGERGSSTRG
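HEK293 cells stably expressing human Npr1 and cGMP GloSensor pGS-40F, loaded 2 h with 2% GloSensor reagent, given compound 30 min at room temperature. Luminescence read before and 20 min after 0.1 nM hNppA.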
Npr1 antag conf – Natriuretic polypeptide receptor (hNpr1) antagonism - Confirmation | shares compounds with hNpr1 antagonist | HEK293 hNpr1 cGMP GloSensor luminescence, ANP-stimulated | Potency, µM (series often up to 57.6 µM), hits mostly inhibitors | 1,400 compounds, 76% hits | AID 1347044, 2019; further: nearly all actives have a fitted effect of over 70% in size
NPR2 antag – Natriuretic polypeptide receptor (hNpr2) antagonism - Subtype selectivity assay; shares compounds with hNpr1 antagonist; HEK293 hNpr2 GloSensor cGMP luminescence, CNP-stimulated; Potency, µM (top dose mostly 57.6 µM), hits mostly inhibitors; 1,400 compounds, 67% hits; AID 1347046, 2019; further: nearly all actives have a fitted effect of over 70% in size
FLuc counter – Natriuretic polypeptide receptor (hNpr1) antagonism - Confirmation firefly luciferase (FLuc) inhibition counterscreen | Potency, µM (highest dose often 57.6 µM), actives largely listed as inhibitors | 1,400 compounds, 0.7% hits | purified FLuc enzyme, luminescence, Km substrate | AID 1347047, 2019 | shares compounds with hNpr1 antagonist; active means well fitted curve in the direction sought with a large enough effect; inconclusive means small, poorly fitted or top-dose-only effect, or another doubt; inactive means no such curve, though single readings can be large; an effect the other way counts as inactive or inconclusive
GloSensor cGMP – Natriuretic polypeptide receptor (hNpr1) antagonism - Counterscreen GloSensor control cell line. shares compounds with hNpr1 antagonist. HEK293 GloSensor cGMP, SNP-stimulated, luminescence. Potency, µM (doses to about 57.6 µM), usual class: inhibitors. 1,400 compounds, 69% hits; further: nearly all actives have a fitted effect of over 70% in size
Large screens that a line does not name were inactive (follow-up assays come after a bar, where shown). A selection: hits, their analogues and other compounds. The true share with any hit is near 11%. Unless noted, the call rests on the fitted dose curve.

CN(C)C(=O)c1cc(-c2ccccc2F)cc2c1OCCN2Cc1cccnc1	HEK293 tox inconclusive | Npr1 antag conf inconclusive | NPR2 antag inactive | FLuc counter inactive | GloSensor cGMP inactive
CCc1nc2c(c(-c3ccc(O)cc3)n1)CCN(Cc1ccccc1OC)CC2	HEK293 tox inconclusive, NIH3T3 tox inconclusive
CCC(C)NC(=O)N1CC(n2cc(C(=O)N3CCOCC3)nn2)C1 (centres undefined)	none
Cc1ncsc1CN1CCC2(CC1)CC(Cc1nc(-c3ccccc3)no1)CCO2 (centres undefined)	HEK293 tox 18µM, NIH3T3 tox inconclusive, hNpr1 antagonist 10µM | Npr1 antag conf 12µM | NPR2 antag 17µM | FLuc counter inactive | GloSensor cGMP 14µM
O=C(Nc1ccc(Oc2ccccc2)cc1)N[C@H]1CO[C@H]2[C@@H]1OC[C@@H]2n1nnnc1Oc1ccc(-n2ccnc2)cc1	HEK293 tox 39.8µM, NIH3T3 tox inconclusive, hNpr1 antagonist 11.2µM | Npr1 antag conf 21.7µM | NPR2 antag 21.7µM | FLuc counter inactive | GloSensor cGMP 17.2µM
CC(C)c1ccc(CC(=O)N2CCCc3ncc(C(=O)N(C)c4ccccc4)cc32)cc1	HEK293 tox inconclusive, NIH3T3 tox inconclusive, hNpr1 antagonist inconclusive | Npr1 antag conf 35µM | NPR2 antag 44µM | FLuc counter inactive | GloSensor cGMP 44µM
O=C1COc2ccc(-c3ccc(Cl)cc3)nc2CN1Cc1ccccc1	HEK293 tox 63.1µM, NIH3T3 tox inconclusive, hNpr1 antagonist inconclusive | Npr1 antag conf 31.4µM | NPR2 antag 22.2µM | FLuc counter inactive | GloSensor cGMP inconclusive
Cc1ccccc1CN1Cc2nc(-c3c(C)noc3C)ccc2OCC1=O	HEK293 tox inconclusive, NIH3T3 tox inconclusive
c1cncc(-c2cc3c(cn2)CN(Cc2ccncc2)CCN3)c1	HEK293 tox inconclusive
COc1ccc(N2CCN(c3nc(C(=O)NCc4ccc(C)c(C)c4)cs3)CC2)cc1	HEK293 tox 12.6µM, NIH3T3 tox inconclusive, hNpr1 antagonist 12.6µM | Npr1 antag conf 9.68µM | NPR2 antag 13.7µM | FLuc counter inactive | GloSensor cGMP 10.9µM
COc1ccc(CNC[C@H]2Cn3c(-c4ccc(Cl)cc4)cnc3CO2)cc1	HEK293 tox 56.2µM, NIH3T3 tox 31.6µM, hNpr1 antagonist 25.1µM | Npr1 antag conf 31.4µM | NPR2 antag 35.3µM | FLuc counter inactive | GloSensor cGMP inconclusive
CCCN1CCN(C(=O)c2cc3c(s2)CCN(C(=O)c2ccc(F)cc2)C3)CC1	NIH3T3 tox inconclusive
Cc1nn2c(c1-c1ccccc1OCc1ccccc1)N(Cc1ccccc1O)CCC2	HEK293 tox inconclusive, NIH3T3 tox inconclusive, hNpr1 antagonist inconclusive
COCCNc1ncc(-c2ccc([S+](C)(=O)[O-])cc2)c2c1OCC2	NIH3T3 tox inconclusive
CC(=O)Nc1ccc(S(=O)(=O)N[C@H]2CO[C@H]3[C@@H]2OC[C@H]3OC(=O)Nc2cccc3ccccc23)cc1	NIH3T3 tox inconclusive | Npr1 antag conf inactive | NPR2 antag inactive | FLuc counter inactive | GloSensor cGMP inactive
CC1CCc2nn3ccn(CC(=O)Nc4ccccc4)c(=O)c3c2C1 (centres undefined)	none
Cc1cc(C(=O)Nc2cccc(-c3nnc4n3CCCC4)c2)n[nH]1	hNpr1 antagonist inconclusive | Npr1 antag conf inconclusive | NPR2 antag inconclusive | FLuc counter inactive | GloSensor cGMP inconclusive
CN1CC(=O)N(c2ccc(Cl)cc2)Cc2c1ncnc2N1CCC(O)CC1	NIH3T3 tox inconclusive
COCCOC1CCN(C(=O)Nc2ccc3c(c2)OCCO3)CC1	Luciferase inh inconclusive
c1ccc(-c2cc3c(cn2)NCCN(Cc2ccsc2)C3)cc1	Luciferase inh inconclusive, HEK293 tox inconclusive, NIH3T3 tox inconclusive
O=C(c1cccc(F)c1)N1CCC2(CC1)CC(N(Cc1ccc(F)cc1)C1CC1)CCO2 (centres undefined)	HEK293 tox inconclusive, NIH3T3 tox inconclusive
CC(C)S(=O)(=O)c1ncc(CN(C)Cc2cnn(C)c2)n1CCc1ccccc1	none
COc1cccc(CCC(=O)N2CCC(Cc3nc(-c4cccc(OC)c4)no3)CC2)c1	HEK293 tox inconclusive, NIH3T3 tox inconclusive, hNpr1 antagonist 16µM | Npr1 antag conf 22µM | NPR2 antag 22µM | FLuc counter inactive | GloSensor cGMP 17µM
O=C(Cc1cccc(F)c1)NC1CCN(c2ccc(F)cc2)C1=O (centres undefined)	none
O=C(NC1CCCCCC1)C1(CCO)CCN(c2ncccn2)C1 (centres undefined)	none (no result: Luciferase inh, hNpr1 antagonist)
CN(C)S(=O)(=O)N1CCOC(c2ccc(Cl)c(Cl)c2)C1 (centres undefined)	HEK293 tox inconclusive, NIH3T3 tox inconclusive
CN(C)c1ccc(C(=O)NCC2CCN(c3cc(-c4ccc(F)cc4)[nH]n3)CC2)cc1	Luciferase inh inconclusive, HEK293 tox inconclusive, NIH3T3 tox inconclusive
O=C(CCc1ccccc1)N1CC(Oc2ccc(-c3noc(C4CC4)n3)cc2)C1	HEK293 tox 28µM, NIH3T3 tox inconclusive, hNpr1 antagonist 14µM | Npr1 antag conf 15µM | NPR2 antag 17µM | FLuc counter inactive | GloSensor cGMP 15µM
COCCn1c(=O)c(C(=O)N2CCN(C(=O)c3ccc(C)cc3)CC2)nc2cccnc21	none (no result: Luciferase inh, hNpr1 antagonist)
